Results on seven compounds are retold here after PubChem BioAssay (NCATS).

The target in assay [1] is Lysosomal acid glucosylceramidase (Homo sapiens) (UniProt P04062). As to the kind of experiment: Glucocerebrosidase-p2 (AID 348; in the data active means potency below about 10 µM; further: potency means the concentration at half of the fitted maximal effect). The settings on record: purified GBA, blue fluorogenic substrate, 40 min. A digest of the protocol:
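Normal human glucocerebrosidase (0.2 nM) with blue fluorogenic substrate (80 uM final) in citrate/phosphate pH 5.9 with 10mM sodium taurocholate, 0.01% tween-20; 40 min RT, NaOH/glycine stop; fluorescence Ex 365/Em 440; AC50 from a titration from 0.6 nM upwards.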

The nature of assay [2]: AP1 Signaling Pathway (AID 357). Further: on the % scale 0 is the no-effect control and ±100 the full control effect. The settings on record: ME-180 AP-1-bla reporter, EGF-induced, beta-lactamase ratio, 5 h. In short, it runs like this: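 AP-1-bla ME-180 cells with beta-lactamase reporter under AP-1 response element, stimulated with EC50 EGF; compounds titrated, 5 hours at 37 degrees Celsius. CCF4 read at 460/530 nm ratio; positive and negative modulators judged by AC50.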

The target in assay [3] is Cytochrome P450 1A2 (Homo sapiens) (UniProt P05177). The experiment in a line: p450-cyp1a2 (AID 410; calls by dose curve; further: potency means the concentration at half of the fitted maximal effect;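 on activity change, negative = inhibition: -100% = full effect of reference inhibitor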). The settings on record: recombinant CYP1A2, luciferin-ME demethylation, luminescence; series mostly up to 25.6 µM. A digest of the protocol:
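Luminescent demethylation readout: Luciferin-ME (100uM, equal to Km) turned over by 20nM CYP1A2 for 60 min at room temperature after NADPH regeneration addition, following 10 min compound preincubation. Normalization used 57 uM furafylline as full inhibition.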

Assay [4] can be described thus: NFAT Signaling Pathway (AID 444).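 Further: carbachol stimulus at about its EC50 of 1 µM final; on the % scale 0 is the no-effect control and ±100 the full control effect.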 Conditions: Jurkat NFAT-bla M1, carbachol, beta-lactamase ratio, 5 h. In short, it runs like this: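 Jurkat cells with NFAT-driven β-lactamase reporter and co-expressed M1 receptor, stimulated with carbachol (final 1 uM, ~EC50), compound titration, 5 h at 37 °C. CCF4 loaded 1 h at RT; 460/530 nm ratio gave %activity and AC50.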
The nature of assay [5]: Stat Signaling Pathway (AID 446).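 Further: ME-180 cervical cancer cells given 40 pM IL-6 alongside compound; SIE-controlled beta-lactamase reporter measured as 460/530 nm FRET emission ratio; on the % scale 0 is the no-effect control and ±100 the full control effect.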 Conditions: ME-180 (cervical carcinoma) SIE beta-lactamase reporter, IL-6 stimulated, 5 h. In short, it runs like this:
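Compound effects on IL-6-induced STAT reporter activity were measured in ME-180 cells. After overnight culture, cells were co-treated with 40 pM IL-6 for 5 hrs before beta-lactamase substrate loading at room temperature.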

Assay [6] concerns the target Mitogen-activated protein kinase 10 (Mus musculus) (UniProt Q61831). The experiment in a line: JNK3 AlphaScreen Assay (AID 530).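 Further: kinase came from lysate of stimulated human HepG2 cells; signal reports phosphorylation of biotinylated GST-cJun 1-79 at Ser73 with 10 µM ATP; on the % scale 0 is the no-effect control and ±100 the full control effect.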 The settings on record: JNK3 lysate, c-Jun phosphorylation; series mostly up to 25.6 µM. In short, it runs like this: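 Activity was read by AlphaScreen after JNK3-containing HepG2 lysate (cytokine pre-activated) phosphorylated biotinylated GST-cJun with 10 uM ATP at room temperature. Phospho-Ser73 cJun antibody with Protein-A acceptor beads provided detection.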
In general terms: In Alpha technology, singlet oxygen from a donor bead excites a nearby acceptor bead.

Assay [7] has as its target Glucocorticoid receptor (Homo sapiens) (UniProt P04150). As to the kind of experiment: GR-GFP Redistribution (AID 450;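 active means compounds whose dose series gives a full or clear partial fitted curve of increased nuclear translocation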; further: potency means the concentration at half of the fitted maximal effect). Conditions: U2OS GR-GFP nuclear translocation, laser cytometry, 2 h.
For assay [8] the target is unchanged. As to the kind of experiment: GR-EFC Redistribution (AID 451; calls by dose curve; further: potency means the concentration at half of the fitted maximal effect). Conditions: CHO-K1 GR-EFC translocation, beta-gal luminescence, 2 h. A digest of the protocol: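 CHO-K1 cells expressing nuclear EA and GR-ED fragments of b-gal; compounds titrated up to 46 uM final, 2 h at 37 C. GR nuclear translocation read as complemented b-gal luminescence after 1 h RT detection.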

Several values for one entry are separate records, joined by “and”; a condition that tells them apart may be missing. Equal entries are not always repeated. A number with no mark means an inactive call. Inconclusive results are not listed. Activity calls are given as the source filed them. Unless noted, the call rests on the fitted dose curve; in most records, active means well fitted curve in either direction with a large enough effect (not every such curve was filed as active); inconclusive means small, poorly fitted or top-dose-only effect, or another doubt; inactive means flat fitted curve, though single readings scatter.

Cytochrome P450 1A2 (Homo sapiens), sequence (P05177 whole entry, looked up): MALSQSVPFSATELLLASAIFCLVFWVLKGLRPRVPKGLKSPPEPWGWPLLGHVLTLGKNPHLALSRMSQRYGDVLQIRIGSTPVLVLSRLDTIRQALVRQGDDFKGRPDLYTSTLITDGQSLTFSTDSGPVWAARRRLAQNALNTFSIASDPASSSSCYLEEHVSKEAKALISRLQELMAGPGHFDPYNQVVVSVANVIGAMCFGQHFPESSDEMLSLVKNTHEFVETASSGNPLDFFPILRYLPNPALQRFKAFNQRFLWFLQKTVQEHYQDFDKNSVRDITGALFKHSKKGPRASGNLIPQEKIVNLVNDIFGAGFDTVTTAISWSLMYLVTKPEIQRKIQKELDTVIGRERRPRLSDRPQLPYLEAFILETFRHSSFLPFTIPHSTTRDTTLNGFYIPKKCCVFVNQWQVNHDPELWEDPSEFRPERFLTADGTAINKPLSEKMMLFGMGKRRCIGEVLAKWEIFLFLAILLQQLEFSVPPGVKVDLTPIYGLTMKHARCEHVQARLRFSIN
Glucocorticoid receptor (Homo sapiens), sequence (P04150 whole entry, looked up, the tested form may be a part): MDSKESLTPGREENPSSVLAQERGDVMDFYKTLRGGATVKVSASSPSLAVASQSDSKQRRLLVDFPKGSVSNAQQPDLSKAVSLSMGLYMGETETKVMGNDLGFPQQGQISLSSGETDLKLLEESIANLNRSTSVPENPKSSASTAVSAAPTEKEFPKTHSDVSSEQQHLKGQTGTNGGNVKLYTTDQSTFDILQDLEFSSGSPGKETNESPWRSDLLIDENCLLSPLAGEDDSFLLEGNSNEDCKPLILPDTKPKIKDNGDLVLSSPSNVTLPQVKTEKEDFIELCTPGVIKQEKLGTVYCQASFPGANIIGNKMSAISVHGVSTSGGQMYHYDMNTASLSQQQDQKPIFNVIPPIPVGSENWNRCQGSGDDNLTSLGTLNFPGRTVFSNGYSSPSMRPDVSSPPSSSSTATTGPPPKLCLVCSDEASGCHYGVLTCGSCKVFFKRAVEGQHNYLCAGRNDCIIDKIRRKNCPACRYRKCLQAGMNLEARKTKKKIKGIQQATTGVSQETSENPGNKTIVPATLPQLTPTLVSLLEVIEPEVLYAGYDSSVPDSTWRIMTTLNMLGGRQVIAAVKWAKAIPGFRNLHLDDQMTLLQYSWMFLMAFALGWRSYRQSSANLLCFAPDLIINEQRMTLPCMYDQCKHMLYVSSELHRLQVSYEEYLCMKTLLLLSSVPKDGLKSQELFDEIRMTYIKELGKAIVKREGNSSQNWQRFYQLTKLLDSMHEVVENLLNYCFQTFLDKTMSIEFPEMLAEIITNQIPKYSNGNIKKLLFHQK
Lysosomal acid glucosylceramidase (Homo sapiens), sequence (P04062 whole entry, looked up): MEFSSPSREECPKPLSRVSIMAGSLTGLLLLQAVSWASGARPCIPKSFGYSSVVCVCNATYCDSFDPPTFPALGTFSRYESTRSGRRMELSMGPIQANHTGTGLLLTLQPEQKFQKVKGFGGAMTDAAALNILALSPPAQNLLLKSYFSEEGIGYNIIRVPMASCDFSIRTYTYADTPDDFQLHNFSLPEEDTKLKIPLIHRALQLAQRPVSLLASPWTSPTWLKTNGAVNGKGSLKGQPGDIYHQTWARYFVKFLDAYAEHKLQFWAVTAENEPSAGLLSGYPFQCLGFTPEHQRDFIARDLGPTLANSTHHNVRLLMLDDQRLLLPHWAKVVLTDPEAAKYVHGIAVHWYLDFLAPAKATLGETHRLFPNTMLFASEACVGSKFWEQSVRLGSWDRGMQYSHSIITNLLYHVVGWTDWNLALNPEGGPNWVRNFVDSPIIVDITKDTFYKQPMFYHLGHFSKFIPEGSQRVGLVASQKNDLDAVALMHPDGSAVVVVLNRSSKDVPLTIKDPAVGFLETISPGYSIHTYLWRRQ

In the case of `Cc1cc(N)c2cc(NC(=O)Nc3ccc4nc(C)cc(N)c4c3)ccc2n1`, the Potency in assay [1] is more than 11.4 µM. For the same compound, the activity change, negative = inhibition was 14% in assay [2] (at 7.69 µM (top of the series)) and -11.7% in assay [4] (at 7.69 µM (top of the series)). Moreover, in assay [3], the Potency result is “inactive”. Also, the activity, negative = inhibition in assay [5] (at 7.69 µM (top of the series)) is -4.38%. The compound was classed as inactive in assay [6].
As for `C1CCc2nnnn2CC1`, the activity change, negative = inhibition in assay [2] (at 17.2 µM (top of the series)) was 8.91%; in assay [2] (at 38 µM (top of the series)), 6.67%; in assay [4] (at 17.2 µM (top of the series)), -9.11%; in assay [4] (at 38 µM (top of the series)), -6.06%. Also, the Potency result in assay [3] is “inactive”. Also, the values for the activity, negative = inhibition in assay [5] (at 17.2 µM (top of the series)) and in assay [5] (at 38 µM (top of the series)) were 5.56% and -9.49%, respectively. For the same compound, the compound was classed as inactive in assay [6].
For the compound `Oc1cc(O)c2c(c1)O[C@H](c1ccc(O)c(O)c1)[C@H](O)C2`, the activity change, negative = inhibition in assay [2] (at 17.2 µM (top of the series)) was 10.1% and 0.263%; in assay [2] (at 38 µM (top of the series)), -5.09%; in assay [4] (at 17.2 µM (top of the series)) it was -6.82% and 0.191%; in assay [4] (at 38 µM (top of the series)), -2.11%. Moreover, the Potency result in assay [3] is “inactive”. Besides, the Potency in assay [7] is > 46 µM and > 20.6 µM; in assay [8], > 46 µM and > 20.6 µM. Further, in assay [6], the compound was called inactive.
Consider `CCCn1c(=O)[nH]c(=O)c2[nH]cnc21`, for which the activity change, negative = inhibition in assay [2] (at 17.2 µM (top of the series)) was 4.48%; in assay [2] (at 38 µM (top of the series)), 4.71%; in assay [4] (at 17.2 µM (top of the series)) it was -21.8%; in assay [4] (at 38 µM (top of the series)) it was 4.56%. Moreover, in assay [3], the Potency result was “inactive”. For the same compound, in assay [6], the result was inactive.
With `OC(CCN1CCCCC1)(c1ccccc1)c1ccccc1`, the Potency in assay [1] is more than 11.4 µM. Moreover, the activity change, negative = inhibition in assay [2] (at 7.69 µM (top of the series)) is -3.31%; in assay [2] (at 17.2 µM (top of the series)), 7.98% and -4.16%; in assay [4] (at 7.69 µM (top of the series)) it was -73.6% (active); in assay [4] (at 17.2 µM (top of the series)), -42.4% (active) and -77.8% (active). In assay [3], the Potency entry was “inactive”. The result in assay [6] was inactive.
Regarding `CC(C)COC(=O)OCN1C(=O)CN(CCN2CC(=O)N(COC(=O)OCC(C)C)C(=O)C2)CC1=O`, the activity change, negative = inhibition in assay [2] (at 38 µM (top of the series)) was 5.55%; in assay [4] (at 38 µM (top of the series)), 7.64%. Further, the Potency entry in assay [3] is “inactive”. In assay [5] (at 38 µM (top of the series)), the activity, negative = inhibition is -1.3%. Further, the Potency in assay [7] and in assay [8] was more than 46 µM throughout. Besides, the compound was classed as inactive in assay [6].
Take `CNCCC=C1c2ccccc2CCc2ccccc21`: the activity change, negative = inhibition in assay [2] (at 7.69 µM (top of the series)) is -6.8%; in assay [2] (at 17.2 µM (top of the series)), 15.1% and 18.2%; in assay [2] (at 38 µM (top of the series)), 16.2%; in assay [4] (at 7.69 µM (top of the series)) it was -80.1% (active); in assay [4] (at 17.2 µM (top of the series)) it was -86.8% (active). In addition, the Potency is 25.1 µM (active) in assay [3]; > 46 µM and > 20.6 µM in assay [7]; > 46 µM and > 20.6 µM and > 9.22 µM in assay [8]. Moreover, the result in assay [6] was inactive.
